The results in this text go back to PubChem BioAssay AID651661 (Broad Institute, 2012).

Structures are written as SMILES. The campaign covered roughly 350,000 compounds. About 2,300 (0.66%) were called active.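 The calls were made as follows: active = mean inhibition of at least 50% after viability correction, with every replicate also passing that limit; inconclusive = mean reaches 50% but only one of two replicates passes; inactive = the rest.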 For the sample, actives were picked, then their nearest neighbours and some compounds at random.

A short description of the experiment: blockers of EWS/Fli transcriptional output – A673 cells, NR0B1 luciferase, luminescence, MLPCN library, primary screen (AID 651661).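 Also: firefly luciferase signal divided by Alamar Blue viability fluorescence both relative to DMSO.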 The note with it: A673 NR0B1-luciferase reporter, viability-normalised; at 12.6 µM; active compounds read high. On the technique in general: Reporter assays use an easily measured gene product as a stand-in for the process of interest.
Consider `C[C@@H]1CN([C@@H](C)CO)C(=O)Cc2cc(NC(=O)CCCCCC(=O)Nc3ccccc3N)ccc2O[C@@H]1CN(C)C(=O)NC1CCCCC1`, for which the inhibition is 2.61% (inactive).
Turning to `COc1ccc(-c2nc3c(s2)CCc2onc(-c4ccc(Br)cc4)c2-3)cc1`, the inhibition was 24.2% (inactive).
With `COC(=O)C[C@@H]1CC[C@@H]2[C@H](COc3ccc(NC(=O)c4cccc(F)c4)cc3C(=O)N2C)O1`, the inhibition is 61.7% (active).
On to `Cc1nnc(NC(=O)C(c2ccccc2)c2ccccc2)s1`, for which the inhibition was 11.8% (inactive).
The value for `CN1c2ccc(-c3cccc(F)c3)cc2[C@H]2[C@H](CCN2C(=O)c2cccc(F)c2)[C@H]1CO` was -3.71% (inactive); that for `CS(=O)(=O)N1CCN(C(=O)c2cc3ccccc3oc2=O)CC1` was -13.4% (inactive).
Next, `C/C=C/c1ccc(C2[C@H]3CNC[C@@H]2N3Cc2cccc(F)c2)cc1` (stereo partly specified): 4.29% (inactive); `CC(=O)Nc1ccc2c(c1)C(=O)N(C)[C@H]1CC[C@H](CC(=O)NCc3ccccc3Cl)O[C@H]1CO2`: -1.68% (inactive); `C[C@@H]1CCCCO[C@@H](CN(C)Cc2ccncc2)[C@H](C)CN([C@H](C)CO)C(=O)c2cc(NC(=O)NC3CCCCC3)ccc2O1`: 0.242% (inactive).
The value for `Clc1ccc(Nc2ccc3ccccc3n2)cc1` was -53.3% (inactive); that for `COc1ccc(CN(C)C[C@@H]2OCCCC[C@@H](C)Oc3ccc(NS(=O)(=O)c4ccc(C)cc4)cc3C(=O)N([C@@H](C)CO)C[C@H]2C)cc1` was -18.8% (inactive).
As to `C[C@@H]1CCCCO[C@@H](CN(C)C(=O)Nc2ccc3c(c2)OCO3)[C@H](C)CN([C@H](C)CO)C(=O)c2cc(NC(=O)CCCN(C)C)ccc2O1`, the inhibition was -6.47% (inactive).
For the compound `COc1ccc(-c2nc3c(s2)CCc2onc(-c4ccc(OC)cc4)c2-3)cc1`, the inhibition is 65.6% (active).
For `Cc1cccc(CS(=O)(=O)c2ncc(Cl)c(C(=O)Nc3ccc(F)cc3)n2)c1`, the inhibition is 60.6% (active).
Turning to `O=C(NC[C@H]1CC[C@H]2[C@H](CN2Cc2cccc(Cl)c2)O1)C1CC1`, the inhibition was 5.25% (inactive).
`O=C(NC1CCCC1)N1CC(=O)N2[C@H](C1)[C@H](c1ccc(/C=C/c3ccccc3)cc1)[C@@H]2CO`: the inhibition was 3.76% (inactive).
The value for `CCc1nc2ccccc2c(C(=O)NCc2ccc(OC)cc2)c1C` was 22.9% (inactive); that for `CN(C)c1ccc2c(c1)[C@@H]1C[C@@H](CC(=O)NCc3ccccn3)O[C@H](CO)[C@@H]1O2` was -4.51% (inactive).
In the case of `Cc1ccc(S(=O)(=O)Nc2ccc3c(c2)C(=O)N([C@@H](C)CO)C[C@H](C)[C@@H](CN(C)CC2CC2)O3)cc1`, the inhibition is -3.89% (inactive).
As for `Cc1ccc(S(=O)(=O)N(C)C[C@@H]2Oc3ccc(NS(=O)(=O)c4ccc(F)cc4)cc3CC(=O)N([C@@H](C)CO)C[C@H]2C)cc1`, the inhibition was -0.853% (inactive).
For `Cc1ccc2[nH]c(=O)c(CC(=O)O)c(-c3ccccc3)c2c1`, the inhibition was -1.99% (inactive).
Consider `COc1cc(/C=C(/NC(=O)c2ccc(Cl)cc2Cl)C(=O)O)cc(OC)c1OC`, for which the inhibition was 11.1% (inactive).
The value for `C[C@@H]1CCCCO[C@@H](CN(C)C(=O)c2ccccc2)[C@H](C)CN([C@@H](C)CO)C(=O)c2cc(NS(=O)(=O)c3cn(C)cn3)ccc2O1` was -5.15% (inactive); that for `O=C(/C=C/Sc1ncn[nH]1)c1ccc(Cl)cc1` was 67% (active); that for `O=C(C1CC(=O)N(C2CCCCC2)C1)N1CCN(c2ccccc2)CC1` (stereo unspecified) was 2.44% (inactive).
For `CCOc1ccc(OCc2ccc(C(=O)N(C)c3ccccc3)o2)cc1`, the inhibition was -36.4% (inactive).
Next, `COc1ccc(S(=O)(=O)N(C)C[C@H]2Oc3c(NS(=O)(=O)c4cccs4)cccc3C(=O)N([C@H](C)CO)C[C@@H]2C)cc1`: 0.582% (inactive); `COc1ccc(S(=O)(=O)Nc2ccc3c(c2)C(=O)N([C@H](C)CO)C[C@@H](C)[C@H](CN(C)C(=O)Nc2ccc4c(c2)OCO4)O3)cc1`: 0.75% (inactive); `O=C(NCc1cccc(F)c1)[C@H]1[C@H](CO)[C@H]2Cn3c(cccc3=O)[C@@H]1N2`: -7.63% (inactive).
Next, `O=C(Cc1ccccn1)N1CC(=O)N2[C@H](CO)[C@H](c3ccc(C#CCC4CCCC4)cc3)[C@@H]2C1`: -3.29% (inactive).
`NC1=CC(=O)C(=O)c2cccnc21`: the inhibition was 57.3% (active).
Consider `CO[C@H]1CN(C)C(=O)c2ccc(NC(=O)NC(C)C)cc2OC[C@@H](C)N(C(=O)CN(C)C)C[C@H]1C`, for which the inhibition is 8.16% (inactive).
On to `N#CCSc1nc(-c2ccccc2)nc2ccc(F)cc12`, for which the inhibition is 19.1% (inactive).
As to `COCC#Cc1ccc([C@H]2[C@H](CO)N3C(=O)CN(C(=O)Nc4ccccc4F)C[C@@H]23)cc1`, the inhibition is 2.04% (inactive).
The value for `COc1ccc(NC(=O)C2Cc3c(-c4ccc5c(c4)OCO5)ccnc3O2)cn1` (stereo unspecified) was 52.6% (active); that for `CC(C)CN(C[C@@H]1N[C@@H](CO)[C@H]1c1ccccc1)C(=O)CN(C)C` was 4.89% (inactive); that for `Cc1cc(C(=O)Nc2ccc3c(c2)C(=O)N(C)[C@@H]2CC[C@@H](CC(=O)NC4CCCC4)O[C@@H]2CO3)no1` was 4.52% (inactive).
Regarding `Cc1ccc(C(=O)Nc2nc3ccc(Cl)cc3s2)o1`, the inhibition is -92.8% (inactive).
For `COc1ccc(-c2cnc3c(c2)C(=O)N([C@@H](C)CO)C[C@H](C)[C@@H](CN(C)C(=O)C2CC2)O3)cc1`, the inhibition is -4.94% (inactive).
Regarding `CCn1c(SCC(=O)Nc2ccc3c(c2)OCCO3)nnc1-c1ccncc1`, the inhibition is 4.78% (inactive).
For `CC1(C(=O)NCc2ccco2)Cc2c(-c3ccc4c(c3)OCO4)ccnc2O1` (stereo unspecified), the inhibition is 57.5% (active).
Regarding `O=C(C1CCC1)N1CCN(c2ccccc2)CC1`, the inhibition is -2.08% (inactive).
Take `Cc1nc(N=C(N)N)nc2c(C)cccc12`: the inhibition is 34.9% (inactive).
As to `COCC#Cc1ccc(CC[C@H]2O[C@H]3CC[C@@H](CO)O[C@H]3C[C@H]2NC(=O)Nc2c(C)noc2C)cc1`, the inhibition is -3.3% (inactive).
On to `CC(=O)N(C)C[C@@H]1Oc2ncc(C#Cc3ccc(F)cc3)cc2C(=O)N([C@H](C)CO)C[C@@H]1C`, for which the inhibition was -7.39% (inactive).
On to `C[C@H](CO)N1C[C@H](C)[C@@H](CN(C)Cc2ccc(-c3ccccc3)cc2)Oc2ccc(NC(=O)CCC(F)(F)F)cc2CC1=O`, for which the inhibition is 72.1% (active).
As for `O=C(Nc1ccc(F)cc1)N1CCCCN2[C@H](CO)[C@H](c3ccc(C#Cc4ccccc4)cc3)[C@H]2C1`, the inhibition is 84.6% (active).
For `CCOC(=O)C(=Cc1ccccc1)C(=O)c1ccccc1`, the inhibition was -15.6% (inactive).
Turning to `C[C@H]1CCCCO[C@@H](CN(C)Cc2ccc(C(F)(F)F)cc2)[C@@H](C)CN([C@@H](C)CO)C(=O)c2cc(NC(=O)Nc3ccccc3)ccc2O1`, the inhibition was 19.3% (inactive).
As for `COc1ccc(NC(=O)CCCC(=O)c2ccccc2)cc1`, the inhibition is 10.3% (inactive).
As to `C[C@@H]1CN([C@H](C)CO)C(=O)c2cccc(NC(=O)Nc3ccccc3)c2O[C@@H]1CN(C)C(=O)NC1CCCCC1`, the inhibition was 4.76% (inactive).
With `CS(=O)(=O)N1CC2(C1)[C@H](c1ccccc1)[C@H](CO)N2Cc1ccc(F)cc1`, the inhibition is -3.95% (inactive).
Regarding `COc1cc2[nH]c(=S)n(Cc3ccc(F)cc3)c(=O)c2cc1OC`, the inhibition is 11.2% (inactive).
For the compound `COC(=O)c1ccc(NCc2cc(O)ccc2O)cc1`, the inhibition was 61.8% (active).
Regarding `Brc1ccc2ncnc(NCc3cccnc3)c2c1`, the inhibition is -8.78% (inactive).
On to `CO[C@H]1CN(C)C(=O)c2ccc(NS(=O)(=O)c3ccccc3)cc2OC[C@H](C)N(Cc2nccs2)C[C@@H]1C`, for which the inhibition is 3.5% (inactive).
Next, `COc1ccc2c3c(n(C)c2c1)[C@@H](CO)N(CC1CC1)CC31CCN(C(=O)c2ccc3c(c2)OCO3)CC1`: 17.4% (inactive); `Cc1cccc(N(C)C(=O)c2cc3c(=O)[nH]c4ccc(C)cc4c3s2)c1`: 65% (active).
Next, `N#Cc1ccc(-c2ccc([C@H]3[C@H](CO)N4C(=O)CN(C(=O)Cc5ccccc5)C[C@@H]34)cc2)cc1`: -6.19% (inactive); `CCCN1C[C@@H](C)[C@@H](OC)CN(C)C(=O)c2ccc(NC(=O)c3ccc(F)cc3)cc2OC[C@@H]1C`: -2.15% (inactive).
For the compound `COc1cc(OC)c(C(=O)NCc2ccc3c(c2)OCO3)cc1OC`, the inhibition is 9.01% (inactive).
With `C[C@@H]1CN([C@H](C)CO)C(=O)c2cc(NC(=O)C3CCCCC3)ccc2O[C@@H]1CN(C)CC1CCCCC1`, the inhibition was 1.73% (inactive).
On to `C[C@H](CO)N1C[C@H](C)[C@H](CN(C)Cc2ccc(C(=O)Nc3ccccc3N)cc2)Oc2ccc(NS(C)(=O)=O)cc2C1=O`, for which the inhibition is 27% (inactive).
Next, `CC(=O)N(C)C[C@H]1Oc2ncc(C#Cc3ccccn3)cc2C(=O)N([C@H](C)CO)C[C@@H]1C`: 1.56% (inactive).
Turning to `CC(=O)N1[C@H](C(=O)N(C)C)[C@@H](CO)[C@@H]2Cn3c(ccc(-c4ccccc4)c3=O)[C@@H]21`, the inhibition is 0.262% (inactive).
The value for `COc1cccc(S(=O)(=O)N2C[C@@H](O)COC[C@@H]3O[C@H](CC(=O)N4CCN(C)CC4)CC[C@H]32)c1` was 2.56% (inactive); that for `CCOC(=O)c1c(NC(=O)CSc2nccc(=O)[nH]2)sc(C)c1C` was 1.69% (inactive); that for `COc1ccc(NC(=O)Nc2ccc3c(c2)C(=O)N([C@@H](C)CO)C[C@H](C)[C@H](CN(C)Cc2ccc(C(F)(F)F)cc2)OCCCC[C@H](C)O3)cc1` was 6.84% (inactive).
Turning to `CN1CCN(CCCNC(=O)c2ccc(/C=C3\Oc4ccccc4N(Cc4ccc(Cl)cc4)C3=O)cc2)CC1`, the inhibition was 62.2% (active).
With `CCCc1cc(=O)[nH]c(SCC(=O)N2C(C)CCCC2C)n1` (stereo unspecified), the inhibition is -0.113% (inactive).
`O=C1CN(S(=O)(=O)c2ccccc2)C[C@H]2[C@H](c3ccc(C#CCc4ccccc4)cc3)[C@@H](CO)N12`: the inhibition is -2.75% (inactive).
For `O=C(C[C@H]1C[C@@H]2c3cc(NC(=O)c4cccnc4)ccc3O[C@@H]2[C@@H](CO)O1)NCc1ccccc1F`, the inhibition was 6.33% (inactive).
Turning to `CC[C@]1(O)CC2CN(CCc3c([nH]c4ccccc34)[C@@](C(=O)OC)(c3cc4c(cc3OC)N(C=O)[C@H]3[C@@](O)(C(=O)OC)[C@H](OC(C)=O)[C@]5(CC)C=CCN6CC[C@]43[C@@H]65)C2)C1` (stereo partly specified), the inhibition is 61.7% (active).
In the case of `O=C(CCl)Nc1cccc(CP(=O)(c2ccccc2)c2ccccc2)c1`, the inhibition is 28.2% (inactive).
As to `O=C(C[C@H]1C[C@H]2c3cc(NC(=O)NC4CCCC4)ccc3O[C@H]2[C@H](CO)O1)NCCc1ccccc1`, the inhibition was -0.115% (inactive).
Regarding `COC(=O)C[C@H]1CC[C@H]2[C@@H](COc3ccc(NC(=O)Nc4cccc(F)c4)cc3C(=O)N2C)O1`, the inhibition was -0.36% (inactive).

Usually inhibition stands for the change of the read-out against control, counted positive when it falls.
